Source: the supplement of paper PMC9262897, “Low-cost anti-mycobacterial drug discovery using engineered E. coli” (Nature Communications, 2022)
Where a name gives a salt, the structure may show the parent alone. ± gives the standard deviation of the averaged measurements.

The molecules below were run on E. coli TESEC Mtb DapB (assay: growth (OD600 after 10 h); higher = more growth (less inhibition)). Details: arabinose induction (level): High; compound 0.1 mM; raw OD600 reference: median of DMSO wells […], cell-free background 0.041.
Method: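 TESEC E. coli strains in which the native enzyme is deleted and replaced by arabinose-inducible Mtb Asd, DapB, CysH or TrpD, each grown in its selective medium. Strains were screened against the Prestwick library at 0.1 mM and 1% DMSO in 384-well format at low and high arabinose induction. Growth is read as OD600 after 10 h in triplicate.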
In the case of C=CCOC(Cn1ccnc1)c1ccc(Cl)cc1Cl (stereo not given) [Enilconazole], the growth is reported as 0.0767 ± 0.0029. Work on CC(=O)N(CC(O)CN(C(C)=O)c1c(I)c(C(=O)NCC(O)CO)c(I)c(C(=O)NCC(O)CO)c1I)c1c(I)c(C(=O)NCC(O)CO)c(I)c(C(=O)NCC(O)CO)c1I (stereo not given) [Iodixanol] yielded a growth of 0.206 ± 0.0036. C=CC1=C(C(=O)O)N2C(=O)[C@@H](NC(=O)/C(=N\OCC(=O)O)c3csc(N)n3)[C@H]2SC1 [Cefixime] was tested, and the growth was 0.0696 ± 0.022. For C[C@@H](O)[C@H]1C(=O)N2C(C(=O)O)=C(SCCNC=N)C[C@H]12 [Imipenem], the growth was 0.198 ± 0.012. In the case of CCOc1cc(CC(=O)N[C@@H](CC(C)C)c2ccccc2N2CCCCC2)ccc1C(=O)O [Repaglinide], the growth is reported as 0.168 ± 0.014. Molecule CC(C)[C@H]1CC[C@H](C(=O)N[C@H](Cc2ccccc2)C(=O)O)CC1 [Nateglinide] has a growth of 0.1583 ± 0.001. OCCN(CCO)c1nc(N2CCCCC2)c2nc(N(CCO)CCO)nc(N3CCCCC3)c2n1 [Dipyridamole] gave a growth of 0.195 ± 0.035. Molecule CC[N+](C)(CC)CCOC(=O)C1c2ccccc2Oc2ccccc21 [Methantheline bromide] has a growth of 0.173 ± 0.018. CCCCCCNC(=O)n1cc(F)c(=O)[nH]c1=O [Carmofur] was tested, and the growth was 0.179 ± 0.01. In the case of Cn1c(=O)c2nc[nH]c2n(C)c1=O [Theophylline monohydrate], the growth is reported as 0.197 ± 0.014. O=C(C1CCCCC1)N1CC(=O)N2CCc3ccccc3C2C1 (stereo not given) [Praziquantel] gave a growth of 0.174 ± 0.0068. CC(=O)OCC(=O)[C@@]1(O)CC[C@H]2[C@@H]3CCC4=CC(=O)CC[C@]4(C)[C@@]3(F)[C@@H](O)C[C@@]21C [Fludrocortisone acetate] showed a growth of 0.188 ± 0.014. For O=C(OCC(O)CO)c1ccccc1Nc1ccnc2cc(Cl)ccc12 (stereo not given) [Glafenine hydrochloride], the growth was 0.196 ± 0.0089. With C#CCN[C@@H]1CCc2ccccc21 [Rasagiline] the growth was 0.186 ± 0.0077. Work on N=C(N)NC(=O)Cc1c(Cl)cccc1Cl [Guanfacine hydrochloride] yielded a growth of 0.19 ± 0.015. With C[C@]1(Cn2ccnn2)[C@H](C(=O)O)N2C(=O)C[C@H]2S1(=O)=O [Tazobactam] the growth was 0.195 ± 0.004. In the case of Nc1nc2[nH]cc(CCc3ccc(C(=O)N[C@@H](CCC(=O)O)C(=O)O)cc3)c2c(=O)[nH]1 [Pemetrexed disodium], the growth is reported as 0.19 ± 0.019. NNCCc1ccccc1 [Phenelzine sulfate] was tested, and the growth was 0.191 ± 0.012. Work on CC[C@H]1OC(=O)C[C@@H](O)[C@H](C)[C@@H](O[C@@H]2O[C@H](C)[C@@H](O[C@H]3C[C@@](C)(O)[C@@H](O)[C@H](C)O3)[C@H](N(C)C)[C@H]2O)[C@@H](CC=O)C[C@@H](C)C(=O)/C=C/C(C)=C/[C@@H]1CO[C@@H]1O[C@H](C)[C@@H](O)[C@@H](OC)[C@H]1OC [Tylosin] yielded a growth of 0.0739 ± 0.0012. Work on NC(CO)C(=O)NNCc1ccc(O)c(O)c1O (stereo not given) [Benserazide hydrochloride] yielded a growth of 0.185 ± 0.023.

Same assay, conditions: arabinose induction (level): Low; compound 0.1 mM; raw OD600 reference: median of DMSO wells 0.227, cell-free background 0.041
Molecule C=CCOC(Cn1ccnc1)c1ccc(Cl)cc1Cl (stereo not given) [Enilconazole] has a growth of 0.0764 ± 0.0069. CC(=O)N(CC(O)CN(C(C)=O)c1c(I)c(C(=O)NCC(O)CO)c(I)c(C(=O)NCC(O)CO)c1I)c1c(I)c(C(=O)NCC(O)CO)c(I)c(C(=O)NCC(O)CO)c1I (stereo not given) [Iodixanol] was tested, and the growth was 0.215 ± 0.043. C=CC1=C(C(=O)O)N2C(=O)[C@@H](NC(=O)/C(=N\OCC(=O)O)c3csc(N)n3)[C@H]2SC1 [Cefixime] showed a growth of 0.0479 ± 0.0042. C[C@@H](O)[C@H]1C(=O)N2C(C(=O)O)=C(SCCNC=N)C[C@H]12 [Imipenem] was tested, and the growth was 0.231 ± 0.015. In the case of CCOc1cc(CC(=O)N[C@@H](CC(C)C)c2ccccc2N2CCCCC2)ccc1C(=O)O [Repaglinide], the growth is reported as 0.201 ± 0.031. CC(C)[C@H]1CC[C@H](C(=O)N[C@H](Cc2ccccc2)C(=O)O)CC1 [Nateglinide] gave a growth of 0.217 ± 0.06. OCCN(CCO)c1nc(N2CCCCC2)c2nc(N(CCO)CCO)nc(N3CCCCC3)c2n1 [Dipyridamole] showed a growth of 0.205 ± 0.033. Work on CC[N+](C)(CC)CCOC(=O)C1c2ccccc2Oc2ccccc21 [Methantheline bromide] yielded a growth of 0.222 ± 0.018. CCCCCCNC(=O)n1cc(F)c(=O)[nH]c1=O [Carmofur] was tested, and the growth was 0.201 ± 0.018. In the case of Cn1c(=O)c2nc[nH]c2n(C)c1=O [Theophylline monohydrate], the growth is reported as 0.241 ± 0.044. With O=C(C1CCCCC1)N1CC(=O)N2CCc3ccccc3C2C1 (stereo not given) [Praziquantel] the growth was 0.21 ± 0.027. With CC(=O)OCC(=O)[C@@]1(O)CC[C@H]2[C@@H]3CCC4=CC(=O)CC[C@]4(C)[C@@]3(F)[C@@H](O)C[C@@]21C [Fludrocortisone acetate] the growth was 0.242 ± 0.039. O=C(OCC(O)CO)c1ccccc1Nc1ccnc2cc(Cl)ccc12 (stereo not given) [Glafenine hydrochloride] showed a growth of 0.276 ± 0.059. For C#CCN[C@@H]1CCc2ccccc21 [Rasagiline], the growth was 0.243 ± 0.025. N=C(N)NC(=O)Cc1c(Cl)cccc1Cl [Guanfacine hydrochloride] gave a growth of 0.214 ± 0.026. C[C@]1(Cn2ccnn2)[C@H](C(=O)O)N2C(=O)C[C@H]2S1(=O)=O [Tazobactam] was tested, and the growth was 0.19 ± 0.017. Nc1nc2[nH]cc(CCc3ccc(C(=O)N[C@@H](CCC(=O)O)C(=O)O)cc3)c2c(=O)[nH]1 [Pemetrexed disodium] was tested, and the growth was 0.231 ± 0.013. For NNCCc1ccccc1 [Phenelzine sulfate], the growth was 0.249 ± 0.056. CC[C@H]1OC(=O)C[C@@H](O)[C@H](C)[C@@H](O[C@@H]2O[C@H](C)[C@@H](O[C@H]3C[C@@](C)(O)[C@@H](O)[C@H](C)O3)[C@H](N(C)C)[C@H]2O)[C@@H](CC=O)C[C@@H](C)C(=O)/C=C/C(C)=C/[C@@H]1CO[C@@H]1O[C@H](C)[C@@H](O)[C@@H](OC)[C@H]1OC [Tylosin] gave a growth of 0.0754 ± 0.0056. In the case of NC(CO)C(=O)NNCc1ccc(O)c(O)c1O (stereo not given) [Benserazide hydrochloride], the growth is reported as 0.227 ± 0.024.
